Measurements: PubChem BioAssay (NCI)
Compounds without any hit were thinned out: in the full panel of roughly 83,000, 20% have a hit.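 Plates (96-well) were seeded with cells, treated with compound at one concentration, and incubated for 48 hours before percent growth was determined.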 A number with no mark means an inactive call. The source made the active and inactive calls. Rule for the calls: active = growth percent below 10; inactive = the rest.

test system: MDA-MB-468 breast; test: NCI-60 one-dose screen, 48 h (100 = growth as untreated, 0 = no growth, -100 = all killed); conditions: 10 µM unless noted

SMILES | growth
COc1cccc2c1CN(C(=O)c1ccc(O)c(C(=O)N3Cc4ccc(OCCC[P+](c5ccccc5)(c5ccccc5)c5ccccc5)cc4C3)c1)C2 | -2.86% (active)
S=C(Nc1ccccc1)c1ccccn1 | 101%
O=C(N/N=C/c1ccccc1O)Nc1nn[nH]n1 | 97.6%
COc1ccc(/C=N/NC2=NC3C(S2)N(C)C(=O)N3C)cc1 (stereo not given) | -8.86% (active)
C[C@]12CCC(=O)C=C1CCC1C2[C@@H](O)C[C@@]2(C)C1CC[C@]2(O)C(=O)COC(=O)CCC(=O)O (stereo not given in full) | 109%
